Hits are enriched below; roughly 12% of the tested compounds scored in any of these assays.
G9a inh: qHTS Assay for Inhibitors of Histone Lysine Methyltransferase G9a | G9a H3K9 monomethylation, AlphaScreen, 2 h | Potency, µM (highest dose often 102 µM), without a hit: at the top dose activity, negative = inhibition, usual class: inhibitors | Histone-lysine N-methyltransferase EHMT2 (Homo sapiens), Q96KQ7 | actives 8.8% (n = 350,000); also: % is scaled to controls: 0 for no effect and ±100 for the full control effect; nearly all actives have a fitted effect of over 75% in size
Target sequence (Q96KQ7 913-1193 limits assumed): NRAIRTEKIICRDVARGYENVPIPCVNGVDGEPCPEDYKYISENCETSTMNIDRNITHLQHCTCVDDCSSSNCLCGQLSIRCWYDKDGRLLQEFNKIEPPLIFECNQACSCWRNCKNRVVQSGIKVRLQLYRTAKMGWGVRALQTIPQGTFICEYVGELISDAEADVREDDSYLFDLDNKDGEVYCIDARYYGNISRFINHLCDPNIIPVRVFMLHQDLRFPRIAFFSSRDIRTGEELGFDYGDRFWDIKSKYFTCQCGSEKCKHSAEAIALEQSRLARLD
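Enzyme 20 nM + cpd, 15 min RT; add b-H3K9 pep 500 nM / SAM 20 uM; 2 h RT; anti-H3K9me1 Ab 0.5 ug/mL + SA donor / anti-rabbit acceptor beads 20 ug/mL each, 10 min; AlphaScreen read.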
Sfp inh: qHTS Assay for Inhibitors of Bacillus subtilis Sfp phosphopantetheinyl transferase (PPTase); 4'-phosphopantetheinyl transferase ffp (Bacillus subtilis), Q9F4F7; Biochemical Sfp PPTase activity, qHTS; Potency, µM, without a hit: largest response in the series, negative = inhibition, actives largely listed as inhibitors; AID 1490, 2009; actives 3.5% (n = 310,000);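 also: the enzyme is Sfp with the accession as filed and its product quenches rhodamine fluorescence; 0% = enzyme reaction without inhibitor and -100% = no enzyme wells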
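Compounds were incubated with enzyme (final 15 nM) for 15 min at room temperature before substrate addition started the reaction. Fluorescence at 525 nm excitation, 598 nm emission was recorded immediately and after 30 minutes.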
JMJD2A Tudor inh: qHTS Assay for Inhibitors of JMJD2A-Tudor Domain. Potency, µM (top dose mostly 114 µM), inactives show at the top dose activity change, negative = inhibition, usual class: inhibitors. AID 504339, 2011. Lysine-specific demethylase 4A (Homo sapiens), O75164. AlphaScreen JMJD2A-Tudor / H3K4me3 peptide binding. actives 4.4% (n = 390,000); also: % is scaled to controls: 0 for no effect and ±100 for the full control effect; nearly all actives have a fitted effect of over 50% in size
HP1b binding inh: HTS for Inhibitors of HP1-beta Chromodomain Interactions with Methylated Histone Tails. actives 0.56% (n = 390,000). Chromobox protein homolog 1 (Homo sapiens), P83916. AlphaScreen HP1-beta / biotin-H3K9me3 peptide binding. Potency, µM (titrated, usually from 114 µM), inactives show top-dose activity change, negative = inhibition, actives largely listed as inhibitors; also: nearly all actives have a fitted effect of over 70% in size
Target sequence (P83916 whole entry, looked up): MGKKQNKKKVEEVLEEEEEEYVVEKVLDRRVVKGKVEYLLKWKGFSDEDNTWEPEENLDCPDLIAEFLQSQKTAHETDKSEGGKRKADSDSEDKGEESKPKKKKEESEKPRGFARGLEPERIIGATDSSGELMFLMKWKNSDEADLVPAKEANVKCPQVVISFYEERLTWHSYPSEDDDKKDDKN
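HP1-beta protein (50 nM final) preincubated 30 min at room temperature with biotinylated H3(1-18)K9me3 peptide (50 nM) in PBS pH 7.4, 0.01% Tween-20, then compound added for 30 min. AlphaScreen streptavidin donor/nickel chelate acceptor beads (10 ug/mL final), 30 min dark, luminescence read.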
BAZ2B block: qHTS Assay for Inhibitors of BAZ2B | Potency, µM (doses to about 114 µM), inactives show top-dose activity change, negative = inhibition, hits mostly inhibitors | actives 4.4% (n = 360,000) | AlphaScreen BAZ2B-H3K14Ac peptide displacement; also: % is scaled to controls: 0 for no effect and ±100 for the full control effect; nearly all actives have a fitted effect of over 60% in size
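BAZ2B (50 nM) with biotin-H3(5-23)K14Ac peptide (50 nM) in PBS pH 7.4, 0.01% Tween-20, preformed 30 min, then compound 30 min at room temperature; top concentration 110uM. AlphaScreen streptavidin donor/nickel chelate acceptor beads (10 ug/mL final), 20 min dark, signal read.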
L3MBTL1 block: qHTS Assay for the Inhibitors of L3MBTL1; Potency, µM (doses to about 57.1 µM), for inactives: at the top dose activity, negative = inhibition, actives largely listed as inhibitors; Lethal(3)malignant brain tumor-like protein 1 (Homo sapiens), Q9Y468; AlphaScreen L3MBTL1–H3K9me1 peptide binding; actives 0.66% (n = 230,000); also: % is scaled to controls: 0 for no effect and ±100 for the full control effect; nearly all actives have a fitted effect of over 60% in size
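AlphaScreen proximity signal between nickel-chelate acceptor and streptavidin donor beads (final 10 ug/mL) reports binding of 50 nM L3MBTL1 to 75 nM biotin-H3 K9me1 peptide; complex incubated with compounds 30 min at room temperature; cefsulodin titration as control.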
An asterisk follows results filed as active; ? = inconclusive; . = no result given; [ ] = another dose, or the depositor's remark. Calls follow the shape of the dose curve; as a rule, active = well fitted curve in the direction sought with a large enough effect; inconclusive = small, poorly fitted or top-dose-only effect, or another doubt; inactive = no such curve, though single readings can be large; an effect the other way counts as inactive or inconclusive. Potency is read from the fitted curve at half-maximal effect.

SMILES	G9a inh	Sfp inh	JMJD2A Tudor inh	HP1b binding inh	BAZ2B block	L3MBTL1 block
COc1cccc(CNC(=O)Cc2c(C)c3c(cc(C)c4c(C)coc43)oc2=O)c1	0%[59 µM]	.	-15%	16%	0%	.
CS(=O)(=O)N1CCN(c2ccc(NC(=O)c3ccc(-c4ccc(Cl)cc4)o3)cc2)CC1	12%	11%	-22%	12%	-5%	.
Cc1oc(/N=C/c2ccc(O)cc2O)c(C#N)c1C	45µM*	-19%	-7%	-4%	-4%	.
N#CN=c1snc(-c2ccccc2)n1-c1ccc(Br)cc1	.	.	-20%[57.1 µM]	23%[57 µM]	.	.
CCn1c(O)c(N=NC(=O)CNc2ccc(C)cc2)c2ccccc21	?	10%	56µM*	?	32µM*	-24%
COc1cc2c(cc1OC)C(c1ccc(F)cc1)N(c1ccc(F)cc1)C(=O)C2 (configuration not stated)	16%[59 µM]	.	-19%	60%	19%	.
CCc1ccc(NC(=O)c2cc(=O)c3ccc(C)c(C)c3o2)cc1	-27%[59 µM]	.	-12%	18%	-13%	.
COc1ccc(-c2cc(OC(=O)c3cccc(C)c3)c3c(C)oc(C)c3c(=O)c2)cc1	7.9µM*	.	?	26%	?	.
CCCCc1nn2c(=O)cc(COC(=O)c3ccc(NC(=O)CCc4ccccc4)cc3)nc2s1	3%[59 µM]	.	-29%	19%	0%	.
Cc1cc(C)cc(-n2ccnc2SCC(=O)Nc2cccc3ccccc23)c1	13µM*	.	22µM*	?	7.1µM*	.
Cc1ccc(NC(=O)CSc2ccc(-c3ccco3)nn2)cc1	40µM*	20µM*	-8%	8%	-1%	.
Cc1nn(C)cc1-c1n[nH]c(=S)n1-c1ccc(Cl)cc1	5.6µM*	?	3.2µM*	-14%	-9%	8%
COc1ccc(/C=N/Nc2ccc([N+](=O)[O-])cc2)cc1O	?	-17%	?	?	50µM*	.
C1CCC[C@H]2CCCN3CC[C@H](CCCCCC[C@@H]4CCCN5CC[C@H](CC1)OC45)OC23	27%[59 µM]	37%	.	.	.	.
CCOC(=O)N1CCN(C(=O)Cc2cccc3ccccc23)CC1	?	11%	-5%	33%	-24%	-3%
COc1cc(CN2CCC(C(=O)N3CCN(c4ccccc4F)CC3)CC2)ccc1O	14µM*	-24%	2.5µM*	?	56µM*	4%
Cc1cc2cc(CNC(=O)Nc3ccccc3)ccc2n1C	32µM*	11%	?	?	4%	2%
CC1(C)CC(=O)C(C(C2=C(O)CC(C)(C)CC2=O)c2cccc(O)c2)C(=O)C1 (configuration not stated)	?	22µM*	-12%	44%	3%	39%
Clc1cccc(CSc2nnc(-c3ccccn3)n2Cc2ccco2)c1	?	-20%	-26%	19%	?	-7%
CCN(C(=O)c1cc(S(=O)(=O)N2CCc3ccccc32)cn1C)c1cccc(C)c1	-4%[59 µM]	.	-15%	43%	-4%	.
CCOc1ccc(Br)cc1S(=O)(=O)Nc1ccccc1N1CCOCC1	12%[59 µM]	-7%	3%	45%	-4%	-1%

From PubChem
